± gives the standard deviation.
The sequences below were run on MILI (PIWIL2) piRISC loaded with piRNA #1 (26 nt) (assay: pre-steady-state target cleavage rate (min^-1); guide: piRNA #1 5'p-UGAGGUAGUAGGUUGUAUAGUAUCCA; MIWI and MILI are mouse PIWI proteins and EfPiwi is from a freshwater sponge; tags in brackets are library labels; higher = faster piRNA-guided slicing of the target). Conditions: auxiliary factor: 500 nM mouse GTSF1.
Procedure: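 Cleave-'n-Seq: a library of target RNAs (target site embedded in constant flanks, ACAGCATTCCGCGTTAGTGATATCCG... 5' flank; DNA-blocked outside the site) at 0.1 nM was incubated with 1 nM active mouse MILI or MIWI piRISC (synthetic 5'-monophosphorylated piRNA guide) with or without 500 nM mouse GTSF1 at 33 °C for 1 min to 16 h. Uncleaved targets were sequenced and normalised to non-target controls, and the pooled three trials were fitted to a burst-and-steady-state model to give the pre-steady-state cleavage rate (min^-1; k3 is constrained to at most 1e-4). Sequence is the target site only; target names encode pairing extent (gX:gY) and contiguous / 1-mismatch / 2-mismatch / bulge geometry. Fits with R² ≤ 0 are excluded.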

Sequence	pre-steady-state target cleavage rate
GGAGACCAUACUAUCCAACCUACUACCUCA	0.178 ± 0.017
GGAGACCUAUCUAUACAUGCUACUACCUCA	0.0973 ± 0.012
GGAGUCGAUACUUUACAACCUACUACCUCA	0.185 ± 0.009
GGAGACCUAUCUAUACAAUCUACUACCUCA	0.093 ± 0.0085
GGAGAGGAUUCUAUACAACCUUCUACCUCA	0.00976 ± 0.0032
GGAGAGGAUACUAUACAAGCUACUACCUCA	0.143 ± 0.014
GGAGACCUAUGAUAUGUACCUACACCUCA	< 0.0001
GGAGACCUAUCUAUACAACCUACUACGCUCA	0.229 ± 0.023
GGAGACCAUACUAUACAAGCUACUACGUCA	0.139 ± 0.022
GGAGUGGAUAGUAUACAUCCUACUACCUCA	0.189 ± 0.017
GGAGACCUUACUGAUACAACCUACUACCUCA	0.0968 ± 0.011
GGAGAGGAUACUAUACAACUUACUACCUCA	0.0186 ± 0.0027
GGAGAGGAUACUAAACAACGUACUACCUCA	0.013 ± 0.0022
GGAGUGGAUACUAUACAACCUACUCACCUCA	0.166 ± 0.02
GGAGACCUAUGUAUUCAACCUACUACCUGA	0.0167 ± 0.0046
GGAGACCUAUCUAUACAACCUUACUACCUCA	0.00278 ± 0.0026
GGAGAGGAUACUAUACAACCUACCACCUCA	0.129 ± 0.018
GGAGACCUAUGUAUACAAACUACUACCUCA	0.111 ± 0.012
GGAGUGGAUACUAUAGAACCUUCUACCUCA	0.00415 ± 0.0015
GGAGACCUUACUAUACAAGCUACUACCUCA	0.225 ± 0.015

Sequence	pre-steady-state target cleavage rate
GGAGACCUUAGUAUACAACCUUCUACCUCA	0.00489 ± 0.0033
GGAGACCAUACUAUACAACCUACAAGCUCA	0.0598 ± 0.015
GGAGACCUUUCUAUACAACCUACUACGUCA	0.0394 ± 0.0068
GGAGACCUAUCUAUAGAACCUACUACGUCA	0.0269 ± 0.0089
GGAGACCUAACUAUACAACGUAGUACCUCA	0.00851 ± 0.0056
GGAGAGGAUACUGAUACAACCUACUACCUCA	0.17 ± 0.014
GGAGUGGAUACUAUACAACCUACUACGUCA	0.0515 ± 0.0063
GGAGUGGAUACUAUACACCCUACUACCUCA	0.0921 ± 0.0066
GGAGACGAAACUAUACUACCUACUACCUCA	0.132 ± 0.02
GGAGACCAUACUAUACAUCCUACAACCUCA	0.208 ± 0.019
GGAGACCUAUGAAUACAACCUACUACCGUCA	0.00898 ± 0.0024
GGAGAGGAUACUACACAACCUACUACCUCA	0.193 ± 0.019
GGAGACCUUACUAUAGAACGUACUACCUCA	0.0109 ± 0.0021
GGAGACCUAAGCUAUACAACCUACUACCUCA	0.141 ± 0.028
GGAGACCUAACUAUACAUCCUACUACCUGA	0.116 ± 0.039
GGAGACCAUACUAUAAAACCUACUACCUCA	0.2 ± 0.016
GGAGACCUAUGAUAUGUACCUACUAACUCA	< 0.0001
GGAGAGGAUACUAAUGAACCUACUACCUCA	0.0555 ± 0.0058
GGAGACCAUACUAUACAACCUACAACCUGA	0.0179 ± 0.0095
GGAGACCUAUCUUUACAUCCUACUACCUCA	0.104 ± 0.013

Reference: the supplement of paper PMC10338343
